The source of these data is PubChem BioAssay (NCI).

The panel holds about 79,000 compounds, 15% with a hit somewhere; the sample as a whole holds those more often. A number with no mark means an inactive call. Calls of active or inactive are those of the source. No stated cut-off is given here; in the data, active means growth inhibition above about 70%; inactive means the rest.

Assay [1] can be described thus: NCI Yeast Anticancer Drug Screen. Data for the rad50 strain (AID 155).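 Further: 0% = growth of vehicle-only cultures of the same strain.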 To be noted: S. cerevisiae rad50 strain growth inhibition; at 50.0 µM; active compounds read high. In short, it runs like this:
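Compounds were tested on a yeast strain with an engineered DNA damage repair alteration; the reported value is growth inhibition normalised to vehicle treatment.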

Assay [2] in a line: NCI Yeast Anticancer Drug Screen. Data for the mec2-1 strain (AID 157). Particulars: S. cerevisiae mec2-1 strain, at 50.0 µM, active compounds read high. In short, it runs like this: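 Compounds were applied to mec2-1 yeast cells. Their growth was then compared with that of vehicle-treated cultures to give growth inhibition.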
Assay [3] can be described thus: NCI Yeast Anticancer Drug Screen. Data for the sgs1 mgt1 strain (AID 161).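 Further: 0% = growth of cultures given vehicle only.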 To be noted: S. cerevisiae sgs1 mgt1 strain, at 50.0 µM, active compounds read high. The method, boiled down: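 Compounds are added to genetically altered yeast, and growth is compared with cultures given vehicle alone to give percent inhibition.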
Assay [4] is described as follows: NCI Yeast Anticancer Drug Screen. Data for the cln2 rad14 strain (AID 165).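 Further: 0% = growth equal to vehicle treated cultures.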 Particulars: S. cerevisiae cln2 rad14 strain, at 50.0 µM, active compounds read high. The method, boiled down: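 Strain: cln2 rad14 yeast, altered in cell cycle control and DNA damage repair. Read-out: growth inhibition vs vehicle.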
Assay [5] can be described thus: NCI Yeast Anticancer Drug Screen. Data for the mlh1 rad18 strain (AID 175). Particulars: S. cerevisiae mlh1 rad18 strain growth inhibition; at 50.0 µM; active compounds read high. The method, boiled down:
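A repair-deficient yeast strain is exposed to test compound, and growth is scored relative to vehicle-treated controls.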

A short description of assay [6]: NCI Yeast Anticancer Drug Screen. Data for the bub3 strain (AID 167). Particulars: S. cerevisiae bub3 mutant strain, at 50.0 µM, active compounds read high. In short, it runs like this:
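Growth of a checkpoint-deficient yeast mutant is measured after compound exposure. Values represent inhibition relative to vehicle.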

For the molecule `Cc1nc(-c2ccccc2)ncc1C(O)CN(C)C` (stereo not given), the growth inhibition in assay [1] was -4.7%; in assay [2], -6.45%; in assay [3], 5.35%; in assay [4] it was 2.35%; in assay [5], -6.6%.
As for `O=S(=O)(c1ccc(Cl)cc1)c1ccccc1C1=NCCN1`, the growth inhibition in assay [1] was -37.8%; in assay [2], -44.9%; in assay [3], -5.7%; in assay [4], 6.3%; in assay [5] it was -23.8%.
For the molecule `Cn1c2nc(-[n+]3ccc(N4CCOCC4)cc3)nc-2c([O-])n(C)c1=O`, the growth inhibition in assay [1] is -20.8%; in assay [2] it was 1.1%; in assay [3], -17.9%; in assay [4], -44.9%; in assay [5], -11.7%.
The matching figures for `Cc1ccc(C(=O)c2ccccc2C(=O)O)cc1C`: 4.35%, -4.35%, -17.9%, -18.4% and -18.6%.
Regarding `O=C(NNC(=O)c1ccc(Cl)cc1Cl)c1ccccc1`, the growth inhibition is -13.8% in assay [1]; 0.2% in assay [2]; -4.75% in assay [3]; -9.9% in assay [4]; -7.8% in assay [5].
The corresponding values for `COC(=O)C1CCCC(=O)C1C(=O)OC` (stereo not given) are 1.35%, 0.3%, -3.45%, -36.2% and 2.05%.
The matching figures for `CC1(C)CNC(C)(C)CN1`: -4.45%, -11.8%, 4.35%, 1.1% and -18%.
The corresponding values for `C[C@]12CCC(=O)C=C1CC[C@@H]1[C@@H]2CC[C@@]2(C)[C@H]1CC[C@]2(O)C(=O)CCC#N` are -23.1%, -2.6%, 17.1%, -33.4% and 13.2%.
Take `CCOc1cc(=O)cc2n(-c3cc(OCC)c(OC)c(OCC)c3)c3ccccc3nc1-2`: the growth inhibition in assay [1] was 38%; in assay [2] it was 11.7%; in assay [3], 23.6%; in assay [4] it was 21.9%; in assay [5], -1.2%.
On to `COc1cc2cccnc2c2[nH]c(=O)c3c(c12)CCC3`, for which the growth inhibition in assay [1] is 13.9%; in assay [2], 9.35%; in assay [3], -6%; in assay [4] it was -16.4%; in assay [5] it was 7.25%.
The matching figures for `Cn1ncc(C(=O)O)c1[N+](=O)[O-]`: 6.85%, -14.5%, 8.35%, -37.6% and 5.25%.
The matching figures for `Cc1cccc(C)c1NC(=O)C1C(=O)N(c2c(C)cccc2C)C(=O)/C1=N\NC(N)=S` (stereo not given): -15.2%, -24.4%, -37.4%, -9.5% and -34.9%.
For `CCOC(Nc1ccc(Cl)cc1Cl)C(=O)c1ccccc1` (stereo not given), the growth inhibition in assay [1] was 8.65%; in assay [2] it was 6.05%; in assay [3] it was -2.8%; in assay [4] it was 1.85%; in assay [5] it was 1.8%.
On to `c1ccc(Cc2c[nH]c3ccccc23)cc1`, for which the growth inhibition is 9.45% in assay [1]; -0.05% in assay [2]; 9.4% in assay [3]; -9.6% in assay [4]; 14.9% in assay [5].
The matching figures for `COc1cc2ccc(/C=C/C(=O)c3ccc4c(c3)OCO4)cc2cc1OC`: -7.3%, -3.75%, 3.25%, 22.4% and -4.65%.
The corresponding values for `Cc1cccc(-n2c(N)cc(=O)[nH]c2=S)n1` are -11.5%, -2.2%, -7.8%, -38.4% and -4.15%.
The matching figures for `Clc1nncc(SCc2ccccc2)c1SCc1ccccc1`: 17.2%, 11.6%, 8.3%, -9% and 8.4%.
Regarding `CCCc1c(O)cccc1O`, the growth inhibition was 13.8% in assay [1]; 6.55% in assay [2]; 16.9% in assay [3]; 0.9% in assay [4]; 11% in assay [5].
The matching figures for `COc1ccc(/C=C2\CCC(C)(CN(C)C)C2=O)cc1` (stereo not given): 36.5%, 14.6%, 8.15%, 21.1% and 43%.
In the case of `CCOC(=O)C(CCC(c1ccc(OC)cc1)c1ccc(OC)cc1)C(=O)OCC`, the growth inhibition in assay [1] is 29.7%; in assay [2], -8.15%; in assay [3], 10.2%; in assay [4], 2.05%; in assay [5], -18.2%.
The matching figures for `Cc1cc(C)c2c(ccc3ccccc32)n1`: -43.9%, -21.4%, -23.4%, -5.75% and -33.5%.
The matching figures for `CCCCCCC1C=CC(CCCCCCCC(=O)O)C(/C=C/CCCCCCCC(=O)O)C1CCCCCC` (stereo not given): -10.7%, -10.8%, -10.3%, 21% and 6.85%.
The matching figures for `Cc1ccc(NC(=S)N(CCC#N)C2CCCCC2)cc1`: -7.6%, -10.1%, 16.2%, 6.95% and 0.85%.
For the molecule `CN(C)c1ccc(/C=C2\CCc3ccccc3C2=O)cc1Br`, the growth inhibition in assay [1] was 5.6%; in assay [2], -12.1%; in assay [3], -13.9%; in assay [4], -9.05%; in assay [5], -26.6%.
As to `C=C1OC(=O)C(N)=C1C(C)=O`, the growth inhibition in assay [1] is -2.65%; in assay [2], 23.7%; in assay [3], 9.05%; in assay [4], -5.2%; in assay [5] it was 12.4%.
In the case of `Cc1c2oc3c(C)ccc(C(=O)NCCc4ccccn4)c3nc-2c(C(=O)NCCc2ccccn2)c(N)c1=O`, the growth inhibition is 5.9% in assay [1]; -8.05% in assay [2]; 4.05% in assay [3]; 4.9% in assay [4]; -6.9% in assay [5].
As to `O=S1(=O)NNC(=NCc2ccc(Cl)c(Cl)c2)c2ccccc21`, the growth inhibition is 11.2% in assay [1]; -11.8% in assay [2]; -6.15% in assay [3]; -1.4% in assay [4]; -16.4% in assay [5].
`CCC(=O)C(CCN(C)C)c1ccccc1` (stereo not given): the growth inhibition was -10.4% in assay [1]; -0.85% in assay [2]; 9.9% in assay [3]; -22.6% in assay [4]; -7.9% in assay [5].
For `CCC(=O)Oc1ccc(C(OC(=O)CC)OC(=O)CC)cc1OC`, the growth inhibition is -9.1% in assay [1]; -9.1% in assay [2]; 11.8% in assay [3]; -20.2% in assay [4]; 8.05% in assay [5].
Take `COc1ccc(COCc2ccc(OC)cc2)cc1`: the growth inhibition was 4.55% in assay [1]; -10.6% in assay [2]; 8.7% in assay [3]; -66.5% in assay [4]; 12.7% in assay [5].
The corresponding values for `O=C1Nc2ccc3[nH]ncc3c2C1=O` are 11.7%, -0.65%, -2.45%, -11.8% and 7.6%.
The matching figures for `NS(=O)(=O)c1ccc(NC(=O)c2cccc3c(=O)c4ccccc4[nH]c23)cc1`: -2.55%, -1.95%, -13.2%, 14.8% and -14.1%.
The corresponding values for `CC12CC(=O)C3C(CCC4CC(OS(=O)(=O)O)CCC43C)C1CC1OC(=O)C=C12` (stereo not given) are 18.2%, -8.75%, -5.85%, 15.9% and 25.6%.
As to `O=CC1CCCO1` (stereo not given), the growth inhibition in assay [1] is 21.2%; in assay [2], -22.2%; in assay [3], 15.2%; in assay [4], 6.9%; in assay [5], 22%.
The matching figures for `Cc1ccc(Sc2ccc3ccccc3c2)nc1`: 6.75%, -8.2%, -17.6%, -12.2% and -16.9%.
The corresponding values for `C/C=C(\C)CCC(C)(O)CC` (stereo not given) are 2.2%, -15.6%, 7.45%, 3% and 14.1%.
For `CCC(C(=O)c1cccs1)C(O)(C(F)(F)F)C(F)(F)F` (stereo not given), the growth inhibition was -13.8% in assay [1]; 4.6% in assay [2]; -28.4% in assay [3]; -83.2% in assay [4]; 22.9% in assay [5].
The corresponding values for `c1ccc(-c2ccc(-c3cc4ccccc4c4ccccc34)cc2)cc1` are -13.8%, -15%, -17.2%, -5.8% and -9.2%.
In the case of `OCCC1=CCC1`, the growth inhibition in assay [1] is 3.05%; in assay [2], 20.9%; in assay [3] it was -3.35%; in assay [4] it was 29.6%; in assay [5], 5.4%.
As for `O=C1Nc2c(Cl)cc(Cl)cc2C1=O`, the growth inhibition in assay [1] was 7.9%; in assay [2], 45.1%; in assay [3], 37.7%; in assay [4] it was -2.75%; in assay [5] it was 91.8% (active).
Take `C(=C/c1ccc(/C=C/C=C\c2ccccc2)cc1)/C=C/c1ccccc1`: the growth inhibition in assay [1] is -4.1%; in assay [2], -2.25%; in assay [4] it was -50.6%; in assay [6] it was -2.1%; in assay [5], -12.2%.
Take `Oc1c(C(O)N2CCOCC2)cc(C(O)N2CCOCC2)c(O)c1O` (stereo not given) (tested in a mixture with another compound): the growth inhibition in assay [1] was -3.3%; in assay [2], -11.1%; in assay [4], -16.2%; in assay [6], -3.15%; in assay [5], 9.75%.
The corresponding values for `COC(=O)C1=CO[C@@H](C)[C@@H]2Cn3ccc4c5ccccc5nc-4c3C[C@H]12` are 2.4%, -17.4%, 4.5%, -3.9% and 1.4%.
The matching figures for `O=C1OC(c2ccccc2)=N/C1=C\c1cc2c(cc1Cl)OCO2`: 4.05%, 11.7%, -25.3%, -5.7% and 20.1%.
The matching figures for `CC(C)CNC(=O)C(=O)NCC(C)C`: -4.65%, -9.7%, -41.5%, -21.4% and -2.4%.
Turning to `Cc1nnsc1-c1nc2ccccc2[nH]1`, the growth inhibition in assay [1] was 22.2%; in assay [2], 1.95%; in assay [4], 20.1%; in assay [6], 32.5%; in assay [5], 38.4%.
The corresponding values for `[N-]=[N+]=NC1CCOC(n2cnc3c(N)ncnc32)C1O` (stereo not given) are -2.05%, -3.95%, -33.5%, -4.6% and 1.85%.
On to `COc1cccc(/C=N/N(C)c2c([N+](=O)[O-])cc(C(F)(F)F)cc2[N+](=O)[O-])c1O`, for which the growth inhibition in assay [1] was -1.3%; in assay [2], -17.3%; in assay [4], 14.1%; in assay [6], 3.7%; in assay [5], -5.8%.
